Screen size: about 310,000 compounds; about 17,000 (5.5%) were called active. Where a call stands in place of a potency, no number is given. Roughly 11% stayed inconclusive and do not appear here. The sample as a whole holds a higher share of actives than the screen did. A number with no mark means an inactive call. Calls come from the whole dose curve; as a rule, active = well fitted inhibition curve with a large enough effect; inconclusive = small, poorly fitted or top-dose-only effect, or effect the other way; inactive = no such curve, though single readings can be large or run the other way.
Potency is the fitted concentration of half-maximal effect.

Chain of Nuclear receptor ROR-gamma (Mus musculus) (P51450 whole entry, looked up, the tested form may be a part): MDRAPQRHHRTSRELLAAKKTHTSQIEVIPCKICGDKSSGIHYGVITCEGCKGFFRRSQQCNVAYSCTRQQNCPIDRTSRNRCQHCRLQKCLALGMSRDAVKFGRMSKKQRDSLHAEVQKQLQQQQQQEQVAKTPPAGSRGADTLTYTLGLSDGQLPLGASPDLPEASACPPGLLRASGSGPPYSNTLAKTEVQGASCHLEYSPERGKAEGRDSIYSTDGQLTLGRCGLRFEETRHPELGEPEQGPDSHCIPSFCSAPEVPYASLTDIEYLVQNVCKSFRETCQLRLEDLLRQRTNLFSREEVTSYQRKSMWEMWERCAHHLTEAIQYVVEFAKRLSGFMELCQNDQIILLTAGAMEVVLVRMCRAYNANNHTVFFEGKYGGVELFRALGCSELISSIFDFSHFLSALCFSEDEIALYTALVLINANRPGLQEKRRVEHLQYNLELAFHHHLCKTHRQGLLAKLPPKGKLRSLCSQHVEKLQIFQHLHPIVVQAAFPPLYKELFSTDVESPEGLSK

In the assay the target is Nuclear receptor ROR-gamma (Mus musculus) (UniProt P51450). Put plainly: qHTS for inhibitors of ROR gamma transcriptional activity. Note: nearly all actives have a fitted effect of over 60% in size. The following applies: Drosophila S2 Gal4-RORgamma UAS-luciferase reporter, 20 h; series mostly up to 53.6 µM. From the text:
NIH Molecular Libraries Probe Production Network [MLPCN] NIH Chemical Genomics Center [NCGC] MLPCN Grant: R03 DA026211-01 Assay Provider: Dan Littman, New York University Assay Overview: The retinoic acid-related orphan receptor (ROR) gamma is a transcription factor that has a central role in the differentiation of Th17 cells, a subset of T helper cells that secrete the inflammatory cytokines IL-17, IL-17F, and IL-22. Th17 cells have been implicated in graft versus host disease, autoimmune disease and asthma. ROR gamma is induced in naive T helper cells in the presence of TGF-beta combined with IL-6, IL-21, or IL-23, and thereafter directs the expression of the Th17 lineage cytokines. To study the mechanism of action of ROR gamma, an insect cell-based assay was screened. This Drosophila Schneider cell line was stably transfected with two vectors: a gene expressing a fusion of the Gal4 DNA binding domain and ROR gamma transactivation domain under the control of the metallothionine promoter and a Photinus luciferase reporter regulated by the Gal4 binding site enhancer, UAS. […] Small molecule inhibitors of ROR gamma activity are detected by a decrease in luciferase reporter activity.
Assay Protocol Summary: For screening, 600 cells in 4 uL/well were dispensed into white solid 1536-well plates (Grenier) using a solenoid-based dispenser. Following transfer of 23 nL compound or DMSO vehicle by a pin tool, the plates were incubated 1 hr at ambient temperature, and 1 uL/well copper sulfate (700 uM final concentration) was added. The plates were centrifuged 15 s at 1000 RPM and incubated 20 hr at ambient temperature. After addition of 1.5 uL Photinus luciferase detection reagent, the plates were incubated 10 min at ambient temperature and then read by an ViewLux (Perkin Elmer) to detect luminescence. Keywords: NIH Roadmap, MLPCN, MLI, MLSMR, qHTS, NCGC, qHTS, nuclear hormone receptor, retinoic acid-related orphan receptor, ROR gamma
In general terms: In qHTS, concentration-response curves come from the screen itself.
Turning to `Cc1cc(C)cc(NC(=S)NC2CC3CCCC(C2)N3Cc2cccs2)c1` (stereo not given), the Potency was 8.91 µM (active).

As for `COC([CH2][Hg])CNC(=O)c1ccccc1OCC(=O)O` (stereo not given), the Potency entry was “inactive”.

For the compound `c1csc(CN2CC3(CCNCC3)C2)n1`, the Potency result was “inactive”.

For `CC[C@@H]1CN2CC[C@@H]1C[C@H]2[C@H](O)c1ccnc2ccc(OC)cc12`, the Potency result was “inactive”.

As for `C[C@]12O[C@H](C[C@@]1(O)C(=O)O)n1c3ccccc3c3c4c(c5c6ccccc6n2c5c31)CNC4=O`, the Potency result is “inactive”.

Regarding `CN[C@@H]1C[C@H]2O[C@@](C)([C@@H]1OC)n1c3ccccc3c3c4c(c5c6ccccc6n2c5c31)C(=O)NC4`, the activity change, negative = inhibition was -41% [at 10 µM].

Turning to `COC1=C[C@]23CCCN2CCc2cc4c(cc2[C@@H]3[C@@H]1O)OCO4`, the Potency result was “inactive”.

Regarding `c1ccc(N2CC[C@@]3(CCCNC3)C2)nc1`, the Potency result was “inactive”.

`CCCCCn1c(=O)c(C(=O)Nc2c(C)n(C)n(-c3ccccc3)c2=O)c(O)c2ccccc21`: the Potency result was “inactive”.

For the compound `CCN1C[C@]2(C)CC[C@H](O)[C@@]34[C@@H]5CC6[C@@H](OC)C[C@@](O)([C@@H]5[C@@H]6O)[C@H](C[C@@H]23)[C@H]14`, the Potency result was “inactive”.

As to `C[C@@H]1C[C@@H]2O[C@H]2/C=C\C=C\C(=O)Cc2c(Cl)c(O)cc(O)c2C(=O)O1`, the Potency is 10 µM (active).

Regarding `CCOc1ccc(-c2cc(C)[n+](CCN(CC)CC)c(-c3ccc(OCC)cc3)c2)cc1`, the Potency entry was “inactive”.

On to `CC(Cl)Cl`, for which the Potency entry was “inactive”.

For the compound `O=c1[nH]c(=O)n(-c2ccccc2)c(O)c1C=NC12CN3CN(CN(C3)C1)C2`, the Potency entry was “inactive”.

Take `C/C(=C\C=C/[C@@H](C)C(=O)O)[C@H]1CN[C@H](C(=O)O)[C@@H]1CC(=O)O`: the Potency result is “inactive”.

Take `C[C@@]12CC[C@H]3[C@@H](CC[C@]4(O)C[C@H](O)CC[C@@]34C=O)[C@]1(O)CC[C@@H]2C1=CC(=O)OC1`: the Potency entry was “inactive”.

Take `C=CCN1CCC23c4c5ccc(O)c4O[C@H]2C(=O)CC[C@@]3(O)C1C5` (stereo not given in full): the activity change, negative = inhibition is 14.1% [at 10 µM].

For `N#CCCCl`, the Potency result was “inactive”.

Regarding `Cc1cc(C)cc(C(=O)N(CCc2ccccc2)C2=CC3CCC(C2)N3C)c1` (stereo not given), the Potency is 12.6 µM (active).

Regarding `CC(C)(Cc1c[nH]c2ccc(Cl)cc12)NCCOc1ccccc1OCC1CC1`, the Potency was 12.6 µM (active).

Regarding `c1ccc2sc(N3CCNCC3)nc2c1`, the Potency result is “inactive”.

On to `CCCCC/C=C\C/C=C\C/C=C\C/C=C\CCCCCC(=O)NCCO`, for which the Potency result was “inactive”.

`Cc1nc2ccccn2c1P(=S)(N1CCCCC1)N1CCCCC1`: the Potency is 7.08 µM (active).

On to `CCOc1cccc(=NC2CCCCC2)c2c(C)[nH]c(C)c12`, for which the Potency result was “inactive”.

`CCCCn1c(=O)c(C(=O)Nc2ccccc2Cl)c(O)c2ccccc21`: the activity change, negative = inhibition was 1.37% [at 1.91 µM].

For the compound `c1ccc2c(c1)[I+]c1ccccc1-2`, the Potency entry is “inactive”.

For `COc1ccc(CN2CCN(c3ccccc3F)CC2)c(OC)c1`, the Potency result was “inactive”.

Regarding `CC(C)(c1ccccc1)c1ccc(O)cc1`, the Potency entry is “inactive”.

Turning to `CCCCC(=O)N/N=C/c1c(O)n(-c2ccccc2)c(=O)[nH]c1=O`, the Potency result is “inactive”.

Regarding `CC(C)(C)c1ccc(CN2C(=O)CN=C(c3ccccc3)c3ccccc32)cc1`, the Potency entry is “inactive”.

Take `c1csc(CN2CCCC3(CCNCC3)C2)n1`: the Potency entry is “inactive”.

For the compound `O=c1oc2ccccc2c(O)c1C(c1ccccc1O)c1c(O)c2ccccc2oc1=O`, the Potency entry was “inactive”.

`Cc1ncsc1CCCl`: the Potency entry was “inactive”.

`CCCCCCCCCCCCN=C(N)N`: the Potency result was “inactive”.

For `CC(C)(C)C(O)(CCc1ccc(Cl)cc1)Cn1cncn1` (stereo not given), the Potency entry is “inactive”.

Turning to `CCCCCCCCc1[se]c2ccccc2c1Br`, the Potency entry is “inactive”.

In the case of `O=C(N/N=C/c1ccc([N+](=O)[O-])o1)c1cc([N+](=O)[O-])cc([N+](=O)[O-])c1O`, the Potency entry is “inactive”.

Consider `CC(=O)c1c(O)c(C)c(O)c(Cc2c(O)c3c(c(C(=O)/C=C/c4ccccc4)c2O)OC(C)(C)C=C3)c1O`, for which the Potency result was “inactive”.

As for `Cc1ncc(CC(=O)n2cc(C(=O)c3cc(Cl)ccc3O)cn2)s1`, the Potency is 7.94 µM (active).

For `N#Cc1cc(Br)c(O)c(Br)c1`, the Potency entry was “inactive”.

Regarding `Cc1cccc([C@H](C)c2cnc[nH]2)c1C`, the Potency result is “inactive”.

In the case of `CCCCC/C=C\C/C=C\C/C=C\C=C\[C@H](CCCC(=O)O)OO`, the Potency entry is “inactive”.

Consider `N[C@H](C(=O)O)c1cc(=O)[nH]o1`, for which the Potency result was “inactive”.

In the case of `CCCCC(=O)N/N=C/c1c(O)n(CC)c(=S)n(CC)c1=O`, the Potency is 2 µM (active).

Consider `CO[C@H]1[C@@H](O)[C@@H](C)O[C@H](O[C@H]2[C@H](Oc3cccc4c(O)c5c(=O)oc6ccc(C)c7c(=O)oc(c34)c5c67)O[C@H](C)[C@H](O)[C@@H]2O)[C@@H]1O`, for which the Potency is 11.2 µM (active).

Take `CNC(C)[C@@H](O)c1ccccc1` (stereo not given in full): the Potency result was “inactive”.

Turning to `CN1C2C=C(N(C(=O)c3ccc(Cl)cc3)c3ccccc3)CC1CC2` (stereo not given), the Potency result is “inactive”.

Consider `CC/C(=N\NC(=O)c1ccccc1O)c1c(O)n(Cc2ccccc2)c(=O)[nH]c1=O`, for which the Potency was 12.6 µM (active).

Consider `CCNC[C@H](O)c1cccc(O)c1`, for which the activity change, negative = inhibition is -12.3% [at 2.98 µM].

For `ClC(Cl)=C(Cl)C(Cl)=C(Cl)Cl`, the Potency entry was “inactive”.
